Data from PubChem BioAssay (NCI).
About 79,000 compounds went through this panel and 15% of them were active in at least one assay; those are over-represented in the sample as a whole. The source made the active and inactive calls. No stated cut-off is given here; in the data, active means growth inhibition above about 70%; inactive means the rest.

Assay: NCI Yeast Anticancer Drug Screen. Data for the bub3 strain (AID 167)
Settings: S. cerevisiae bub3 mutant strain, at 50.0 µM, stronger effect = higher value
In short: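 Growth of a checkpoint-deficient yeast mutant is measured after compound exposure. Values represent inhibition relative to vehicle.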

| SMILES | growth inhibition |
| --- | --- |
| COC(=O)c1ccc(NN)cc1 | 86% (active) |
| O=[N+]([O-])c1ccc(-c2nc3c(o2)CCC3)cc1 | -4.6% (inactive) |
| Cc1ccc(S(=O)(=O)N/N=C(\C=C\c2ccccc2)c2ccccc2)cc1 | 41.1% (inactive) |
| [N-]=[N+]=NC1=CC(=O)c2cccc3cccc1c23 | 89% (active) |
| CCOc1ccc2nc3cc(Cl)ccc3[n+](C)c2c1 | 83.9% (active) |
| Cc1ccc(C(c2ccc(N(C)C)cc2)c2ccc(N(C)C)cc2)cc1 | 94.7% (active) |
| O=[N+]([O-])c1ccc2c(c1)[n+]([O-])c1[nH]c3ccccc3c1[n+]2[O-] (tested in a mixture with another compound) | 81.8% (active) |
| C/C(=N\NC(=S)N1CCCCCC1)c1cccc2cccnc12 | 87.5% (active) |
| CC(C)c1cc(O)c(C(C)(C)C)cc1Cl | 76.6% (active) |
| CN(C)c1ccc(/C=C(/NC(=O)c2ccccc2)c2nc3ccc(Cl)cc3[nH]2)cc1 | 71.5% (active) |
| CC(C)(C)c1ccc2c(c1)C(O)(c1ccccc1)C1OC1(C(C)(C)C)C2=O (stereo not given) | 94.7% (active) |
| CCCCCCCCCCCCOP(=O)(N1CC1(C)C)N1CC1(C)C (stereo not given) | 87.3% (active) |
| Cc1ccc(C(=O)CC(N)C(=O)O)cc1 (stereo not given) | -2.25% (inactive) |
| COC(=O)CCC(=O)NCCc1ccc2c([nH]c3ccccc32)c1C | 63.5% (inactive) |
| Nc1ccc(C(=O)N/C(=C\C=C\c2ccco2)c2nc3c4c(ccc3[nH]2)C(=O)c2ccccc2C4=O)cc1 | 31.9% (inactive) |
| Oc1ccc(CCCCCc2ccc(O)cc2)cc1 | 99.6% (active) |
| O=C(O)C1C(C(=O)O)C2C(=O)C=CC1N2Cc1ccccc1 (stereo not given) | 91.4% (active) |
| CC1(C)CC(=O)C(c2ccccc2[N+](=O)[O-])=C(O)C1 | 98.3% (active) |
| ON(Cc1ccccc1)C(=S)c1ccccc1 | 89% (active) |
| CCCCC(O)(c1ccc2nc(NC(=O)OC)[nH]c2c1)c1cccs1 (stereo not given) | 35.5% (inactive) |

| SMILES | growth inhibition |
| --- | --- |
| O=C(O)CC/C(=N\Nc1ccccc1)C(=O)O | 97.3% (active) |
| CC(C)(c1ccc(OC#N)cc1)c1ccc(OC#N)cc1 | 25% (inactive) |
| C=CC(C)(CCC=C(C)C)OC(=O)Nc1ccccc1 (stereo not given) | 8.05% (inactive) |
| Cc1ccc(Cc2nc(=S)[nH][nH]2)cc1 | -6.3% (inactive) |
| Cc1c(Cl)c(S(N)(=O)=O)cc2c1NC=NS2(=O)=O | -20.4% (inactive) |
| O=C(c1cccnc1)N(C1CCCCC1)C1CCCCC1 | 0.35% (inactive) |
| COc1cc(NCC(C)(O)CN2CCC(C)CC2C)c2ncccc2c1 (stereo not given) | 80.7% (active) |
| O=C1C=CC(=Nc2cccc3c2-c2ccccc2C3)O1 | 99.7% (active) |
| CC(O)c1c2c(cc3c1CC1(C3)Cc3cc4c(c(C(C)O)c3C1)CCC4)CCC2 (stereo not given) | 87.2% (active) |
| CCCCCCCCCCCCCCCC[N+](C)(C)CCl | 87.3% (active) |
| CCCCC(CC)CNc1ncnc2c1cnn2C (stereo not given) | 48.4% (inactive) |
| O=C1NN(C2=NNC3(C(=O)N2)c2ccccc2-c2ccccc23)C(c2ccccc2)=N/C1=C/c1ccc(Cl)cc1 | 18.4% (inactive) |
| CCCCc1ccc2nccc(N/N=C/c3ccc(OC)c4ccccc34)c2c1 | 79% (active) |
| CC(C)(C[NH-])C[NH-].[Cl][Pt+2]([Cl])([Cl])[Cl] | 82.5% (active) |
| O=C(O)C1(Cc2ccc3c(c2)CCC3)Cc2ccccc2C1 | 90% (active) |
| CCN(CC)C(C)(C)C(=O)/C=C/c1ccc(Cl)cc1 | 54.5% (inactive) |
| CCc1ccccc1NC(=O)C(=O)C(C#N)c1c(Cl)cccc1Cl (stereo not given) | 12.2% (inactive) |
| COc1c(OC)c(C2(O)C(=O)N(C)c3ccccc32)c(OC)c(OC)c1C1(O)C(=O)N(C)c2ccccc21 (stereo not given) | 4.85% (inactive) |
| Nc1ccc2ccccc2c1N=Cc1ccccc1[N+](=O)[O-] | 30.2% (inactive) |
| O=[N+]([O-])C1=Cc2cc(Cl)ccc2OC1c1cccc2ccccc12 (stereo not given) | 85.5% (active) |
